Results on 49 compounds are retold here after PubChem BioAssay AID504332 (National Center for Advancing Translational Sciences (NCATS), 2011).

In all, about 350,000 compounds went through this assay and about 31,000 (8.9%) were called active. Not shown: some 15% with an inconclusive outcome. The sample holds actives, similar compounds and a random draw of the others, so the mix is not that of the screen. Unmarked numbers belong to inactive results. Calls come from the whole dose curve; as a rule, active = well fitted inhibition curve with a large enough effect; inconclusive = small, poorly fitted or top-dose-only effect; inactive = no such curve, though single readings can be large or run the other way.
% is set by controls: 0 for no effect and ±100 for the full control effect; potency is the fitted concentration of half-maximal effect.

Chain of Histone-lysine N-methyltransferase EHMT2 (Homo sapiens) (Q96KQ7 913-1193 limits assumed): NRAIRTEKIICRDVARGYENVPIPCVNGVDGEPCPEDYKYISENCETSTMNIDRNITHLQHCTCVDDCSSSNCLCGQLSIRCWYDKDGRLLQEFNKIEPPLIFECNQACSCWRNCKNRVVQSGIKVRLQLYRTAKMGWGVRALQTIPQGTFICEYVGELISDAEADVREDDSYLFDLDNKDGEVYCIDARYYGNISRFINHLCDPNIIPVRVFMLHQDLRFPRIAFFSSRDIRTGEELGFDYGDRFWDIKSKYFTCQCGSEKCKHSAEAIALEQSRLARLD

The target of this experiment is Histone-lysine N-methyltransferase EHMT2 (Homo sapiens) (UniProt Q96KQ7). The experiment can be described thus: qHTS Assay for Inhibitors of Histone Lysine Methyltransferase G9a. Note: nearly all actives have a fitted effect of over 75% in size. The note with it: G9a H3K9 monomethylation, AlphaScreen, 2 h; series mostly up to 59 µM; activity, negative = inhibition: at the top concentration. The procedure, abridged:
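Quantitative HTS format: methyltransferase activity on a biotin-tagged H3K9 peptide is measured by AlphaScreen, using a rabbit anti-monomethyl-H3K9 antibody with streptavidin donor and anti-IgG acceptor beads. Final levels are 20 nM enzyme, 500 nM peptide, 20 uM SAM; 2 h RT.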
(In general: Quantitative high-throughput screening tests each substance at several concentrations.)
For `CCc1ccc2nc3sc(C(=O)Nc4nnc(CC)s4)c(N)c3cc2c1`, the “activity, negative = inhibition” value was -8.03% [at 12.7 µM].
As for `Cc1ccc(S(=O)(=O)N(C)C)cc1NC(=O)COC(=O)/C=C/c1cccs1`, the Potency is 28.2 µM (active).
Still for that read-out and setting: the same measure for `CCOc1ccc(CN2CCN(Cc3ccc(C)o3)CC2CCO)cc1` (centres undefined): 70.8 µM (active).
Regarding `COc1ccc(C(=O)NCC2CCCCC2)cc1S(=O)(=O)N1CCCC1`, the “activity, negative = inhibition” value was -36.7% [at 12.7 µM].
Same read-out and setting: the value for `Cc1ccc(S(=O)(=O)N2CCC(C(=O)OCC(=O)N3CC(=O)Nc4ccccc43)CC2)cc1` was 5.96%; that for `Cc1cn([C@H]2CC(F)[C@@H](CO)O2)c(=O)[nH]c1=O` (some centres undefined) was 8.73% [at 12.7 µM].
On the same count and under the same terms, the same measure for `Cc1cc(OCC(=O)NCC2(N(C)C)CCCCC2)cc(C)c1Cl`: -5.48%.
As for `COc1ccc(S(=O)(=O)NC(C)C(=O)Nc2cccc([N+](=O)[O-])c2)cc1` (centres undefined), the Potency was 50.1 µM (active).
Take `CCOc1ccc(NC(=O)c2c(NC(=O)Cc3ccccc3)sc3c2CCC(C)C3)cc1` (centres undefined): the Potency was 2 µM (active).
Consider `O=S(=O)(NCC1OCCc2ccccc21)c1ccccc1` (centres undefined), for which the “activity, negative = inhibition” value was -24.8% [at 2.33 µM].
As to `CC(C)CN(C(=O)CSc1ncnc2sccc12)C1CCS(=O)(=O)C1` (centres undefined), the activity, negative = inhibition is 0.939% [at 12.7 µM].
Still for that read-out and setting: the same measure for `CCOc1cccc(CC(=O)N2CCc3c([nH]c4ccccc34)C2c2ccc(F)cc2)c1OCC` (centres undefined): -36.5%.
In the case of `COc1ccc(CS(=O)/C(Cl)=C(/Cl)C(=O)Nc2ccc(OC)nc2)cc1` (centres undefined), the Potency was 11.2 µM (active).
Turning to `COc1ccc(S(=O)(=O)N2CCC(C(=O)N3CCc4ccccc4C3)CC2)cc1OC`, the “activity, negative = inhibition” value was -13.7%.
Take `S=c1[nH]nc(-c2ccncc2)n1/N=C/c1ccccc1Cl`: the Potency was 1.41 µM (active).
As to `CCc1cc2cc(OC)ccc2nc1SCC(=O)Nc1cc(OC)c(OC)cc1C(=O)O`, the Potency is 50.1 µM (active).
With `CC(Oc1ccc(F)cc1)C(=O)Nc1cc(S(=O)(=O)N2CCOCC2)ccc1N1CCN(C)CC1` (centres undefined), the Potency is 11.2 µM (active).
With `CCCCn1c(N)c(N(CCC(C)C)C(=O)COC(=O)c2cccnc2OCC)c(=O)[nH]c1=O`, the “activity, negative = inhibition” value is 10.4%.
The same measure, in the same setting: the value for `O=c1[nH]c(-c2cccs2)nc2ccccc12` was 10.3%; that for `COc1ccc(CNc2nc(-c3ccccc3)nn2C(=O)c2ccccc2OC)cc1` was 17%; that for `Cc1cccc(C(=O)NNC(=O)c2cccc([N+](=O)[O-])c2)c1` was -38.6% [at 102 µM].
On to `COC(=O)c1ccc(/C=N\n2c(C)nnc2C)cc1`, for which the “activity, negative = inhibition” value is -23%.
On to `Nc1ccc(Nc2cc(O)c3ncccc3c2)cc1`, for which the Potency was 1.58 µM (active).
On to `COc1ccc(Cc2n[nH]c(=S)n2NC(=O)Nc2ccc(C)cc2)cc1`, for which the Potency is 8.91 µM (active).
With `CC(=O)c1ccc(NC(c2ccc(F)cc2)c2nnc(-c3ccccc3)o2)cc1` (centres undefined), the “activity, negative = inhibition” value was -36%.
Still for that read-out and setting: the same measure for `CCOc1ccc(CNC(=O)c2ccc3nc(CC)c(CC)nc3c2)cc1OC`: -2.75%.
Take `CC(=O)Nc1ccc(NC(=O)c2sc3nc4c(c(-c5ccc(C)cc5)c3c2N)CCC4)cc1`: the “activity, negative = inhibition” value is -37.6%.
On the same count and under the same terms, the value for `Cc1ccccc1Nc1nn2c(=O)c3ccc(C(=O)NCCc4ccc(Cl)cc4)cc3nc2s1` was -4.26%.
Still for that read-out and setting: the same measure for `COc1ccc(-c2cc(-c3ccc(F)cc3)nc3c2COc2ccccc2-3)cc1`: 21.3%.
As for `Cn1c(Nc2ccccc2)cc(=O)n(C)c1=O`, the activity, negative = inhibition was 61.9% [at 102 µM].
As for `O=C(COC(=O)Cc1ccc(Br)cc1)Nc1ccc(N2CCOCC2)cc1`, the “activity, negative = inhibition” value is 4.16%.
Still for that read-out and setting: the value for `CCOc1ccc(NC(=O)CCC(=O)N2CC(C)Oc3ccc(C)cc32)cc1` (centres undefined) was 2.04%; that for `CCc1ccccc1NC(=O)CSc1nnc([C@@H](NC(=O)OC(C)(C)C)C(C)C)o1` was 10.1% [at 2.33 µM].
Take `CCc1cc2c(cc3c(=O)n(CC(=O)N4CCN(c5cc(Cl)ccc5C)CC4)ncn32)s1`: the “activity, negative = inhibition” value was 0.716%.
The same measure, in the same setting: the value for `Cc1cc(C)c(S(=O)(=O)N2CCC(C(=O)OCc3c(C)noc3C)CC2)c(C)c1` was 5.16%.
In the case of `CC(C)N(C(=O)Cn1c(SCC(=O)N2CCN(c3ccccc3)CC2)nc2ccccc21)C(C)C`, the “activity, negative = inhibition” value is 2.09% [at 102 µM].
On the same count and under the same terms, the same measure for `CN(C)C1=NC[C@H](Cc2ccccc2)N1CCc1ccc(F)cc1`: 16.6% [at 2.33 µM]; for `CCOC(=O)c1ccc(NC(=O)C2CC(=O)N(c3ccc(C(C)C)cc3)C2)cc1` (centres undefined): -25.6%; for `Cc1ccc(-n2nc(CO)c(C(=O)NCCc3ccccc3)n2)cc1`: 7.14%.
Same read-out and setting: the same measure for `Cn1c(=O)c2c(SCC(=O)NCC3CCCO3)nc(-c3ccccc3F)nc2n(C)c1=O` (centres undefined): 3.42%; for `Cc1cc(/C=C2/SC(=O)N(CC(=O)OC(C)C)C2=O)c(C)n1C`: 19.4% [at 12.7 µM].
With `O=C(CCNS(=O)(=O)c1ccc(Br)cc1)NCC1CCCO1` (centres undefined), the “activity, negative = inhibition” value was 5.66%.
Same read-out and setting: the value for `Brc1ccc(CN2CC[C@H]3C=CCc4cccc(c43)C2)cc1` was 12.2% [at 2.33 µM]; that for `CCc1ccc(NC(=O)CN2C(=O)CCSc3ccc(S(=O)(=O)N4CCCC4)cc32)cc1` was 4.57%; that for `CCNC(=O)CSc1nc(-c2ccccc2)cs1` was -2.39% [at 102 µM].
Still for that read-out and setting: the value for `CCOC(=O)CN(Cc1ccc(OC)c(OC)c1)S(=O)(=O)c1ccc(OC)cc1` was 18.2% [at 102 µM].
With `COc1ccc(N(C(=O)c2cccnc2)S(=O)(=O)c2ccc(OC)c(OC)c2)cc1`, the “activity, negative = inhibition” value was 13.8% [at 102 µM].
Take `COc1cccc(-n2c(SCC(=O)c3c[nH]c4ccccc34)nc3ccccc3c2=O)c1`: the “activity, negative = inhibition” value was 11.3%.
Still for that read-out and setting: the value for `CCC[C@H]1CCCC/C=C\CCCC(=O)OCCN1C(=O)OC(C)(C)C` was 5.32% [at 2.33 µM].
